This passage reports inhibition results from PubChem BioAssay AID588689 (Southern Research Specialized Biocontainment Screening …, 2011).

For this assay, the target named is Genome polyprotein (Dengue virus type 2 (strain 16681-PDK53)) (UniProt P29991). Put plainly: Dengue-2 NS5 methyltransferase inhibitors, primary screen, biochemical, confirmation dose response (AID 588689). The conditions noted are these: Dengue-2 NS5 methyltransferase capping enzyme assay, at 25 µM, stronger effect = higher value.
Setting [1] is: measured here: pilot screen replicate inhibition.

The structures appear in SMILES notation. Out of some 340,000 compounds screened, about 1,000 (0.29%) were called active. Rule as the data show it: inconclusive = inhibition above about 29% without an active follow-up result; inactive = below that. A selection follows. Entries with a potency or affinity are not part of this list.

Broadly, the inhibition is the drop in the measured response relative to a control, in per cent. On to `COc1cccc(NC(=S)N2CCC(c3ccc(C)cc3)C2)c1` (stereo not given), for which the inhibition is -1.96% (inactive).

Consider `COc1ccc(CCNC(=O)c2nnn(CC(=O)Nc3c(C)cc(C)cc3C)c2N)cc1OC`, for which the inhibition was -7.1% (inactive).

As to `CCOc1ccc(CC(=O)C2C(=O)CC(C)(C)CC2=O)cc1OCC`, the inhibition is -13.1% (inactive).

`COc1ccc(NC(=O)c2ccc(COCC(F)(F)F)cc2)cc1OC`: the inhibition was -2.91% (inactive).

Turning to `COc1cc(NC(=O)c2ccc(COCC(F)(F)F)o2)cc(OC)c1OC`, the inhibition was 0% (inactive).

On to `COc1ccc(N2C(=O)CC(C)(C)CC2=O)cc1OC`, for which the inhibition was 0% (inactive).

Regarding `COc1cc(C(O)C(=O)O)ccc1O` (stereo not given), the inhibition is -7.33% (inactive).

As to `CC1(C)CC(=O)C(C(c2ccccc2F)C2C(=O)CC(C)(C)CC2=O)C(=O)C1`, the inhibition is 22.6% (inactive).

On to `COc1cc(C(C2C(=O)CC(C)(C)CC2=O)C2C(=O)CC(C)(C)CC2=O)ccc1OC(C)=O`, for which the inhibition was -2.35% (inactive).

On to `O=C(/C=C1\SC(=O)NC1=O)Nc1ccc(F)cc1`, for which the inhibition is 0% (inactive).

`Cc1cc(Br)ccc1NC(=O)CNC(=O)CSc1n[nH]c(N)n1`: the inhibition is -4.68% (inactive).

For `O=C(COC(=O)c1cc(Cl)ccc1O)Nc1cc(C(F)(F)F)ccc1N1CCOCC1`, the inhibition was -3.11% (inactive).

In the case of `CCCN1Cc2cccc(C(=O)NCCc3cccc(C)c3)c2C1=O`, the inhibition is 3.25% (inactive).

Take `COc1cc(NC2=CC(=O)CC(C)(C)C2)cc(OC)c1OC`: the inhibition was 1.61% (inactive).

As for `COc1cc(C2CC(=O)OC3=C2C(=O)CC(C)(C)C3)cc(OC)c1OC` (stereo not given), the inhibition was 2.26% (inactive).

In the case of `CCOc1ccc(S(=O)(=O)NC(C)(C)C)cc1-c1nc2c(C(C)(C)C)nn(C)c2c(=O)[nH]1`, the inhibition is -2.73% (inactive).

Regarding `Cc1cc[n+](-c2ccccc2)c2ccccc12`, the inhibition was -10.7% (inactive).

`O=C(CSCc1c(F)cccc1Cl)NCc1ccco1`: the inhibition is -1.37% (inactive).

As for `CCN(CC)S(=O)(=O)c1ccc(C(=O)NCC2CCCCC2)cc1`, the inhibition was 2.49% (inactive).

Regarding `O=C(Nc1ccc(F)cc1)c1cc2cc(Cl)ccc2[nH]1`, the inhibition is 1.32% (inactive).

`COc1ccc(-c2ccc(SCC(=O)N3CC(=O)Nc4ccccc43)nn2)cc1`: the inhibition was -4.15% (inactive).

As to `CCn1cc(/C=C/C(=O)NCc2c(C)nn(C)c2C)cn1`, the inhibition was -7.26% (inactive).

Take `O=C1NC(=S)S/C1=C\c1ccc2ccccc2c1`: the inhibition was -15.5% (inactive).

For `O=C1NC(=O)/C(=C/c2cccc(O)c2)N1`, the inhibition is 1.96% (inactive).

For the compound `O=C1NC(=S)N/C1=C/c1ccc2ccccc2c1`, the inhibition was 5.93% (inactive). For the same compound, the inhibition under setting [1] is 2.73%.

Consider `Cc1ccc(OCCN2C(=O)c3ccccc3C2=O)c(C)c1`, for which the inhibition is 1.61% (inactive).

Take `COc1ccccc1OCCCOc1cccc(/C=C2\SC(=O)NC2=O)c1`: the inhibition is -1.96% (inactive). The inhibition under setting [1] came to 6.37%.

In the case of `C(=N\n1cnnc1)/c1cccc(OCCOc2ccccc2)c1`, the inhibition is -9.55% (inactive).
